For nine compounds, growth inhibition results are on record in PubChem BioAssay (NCI).

Assay [1] is described as follows: NCI Yeast Anticancer Drug Screen. Data for the rad50 strain (AID 155).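 Further: 0% = growth of vehicle-only cultures of the same strain.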 Particulars: S. cerevisiae rad50 strain growth inhibition, hits give high values. The gist of the method: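 Readout: growth inhibition relative to vehicle-treated cultures. Compound exposure was carried out in a genetically defined yeast strain deficient in DNA damage repair.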
The nature of assay [2]: NCI Yeast Anticancer Drug Screen. Data for the mec2-1 strain (AID 157). As to conditions: S. cerevisiae mec2-1 strain, hits give high values. In a few lines:
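Strain: mec2-1 (DNA repair/cell cycle alteration). Compound exposure, then growth measured; inhibition expressed relative to vehicle.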

Assay [3] is described as follows: NCI Yeast Anticancer Drug Screen. Data for the sgs1 mgt1 strain (AID 161).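 Further: 0% = growth of cultures given vehicle only.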 Particulars: S. cerevisiae sgs1 mgt1 strain, hits give high values. In a few lines:
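Genetically altered yeast, compound exposure, growth inhibition relative to vehicle.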

Assay [4] is described as follows: NCI Yeast Anticancer Drug Screen. Data for the cln2 rad14 strain (AID 165).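 Further: 0% = growth equal to vehicle treated cultures.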 Particulars: S. cerevisiae cln2 rad14 strain, hits give high values. In a few lines:
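Compounds are applied to the cln2 rad14 yeast strain, and growth is then compared with that of vehicle-treated cultures to give inhibition.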

Assay [5] can be described thus: NCI Yeast Anticancer Drug Screen. Data for the bub3 strain (AID 167). As to conditions: S. cerevisiae bub3 mutant strain, hits give high values. In a few lines:
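Readout: yeast growth inhibition, expressed relative to vehicle-only wells. The test organism is a mutant strain from a panel with lesions in DNA repair or checkpoint genes.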

The nature of assay [6]: NCI Yeast Anticancer Drug Screen. Data for the mlh1 rad18 strain (AID 175). Particulars: S. cerevisiae mlh1 rad18 strain growth inhibition, hits give high values. The gist of the method: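 Read-out is yeast growth inhibition, calculated against vehicle-only controls. The compound was applied to a strain engineered with DNA damage repair alterations.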
Setting [7] is: at 5.0 µM (retest, dose inferred, filed as 0.5).
[8] abbreviates: at 50.0 µM (retest, dose inferred, filed as 5.0).

The panel holds about 79,000 compounds, 15% with a hit somewhere; the sample as a whole holds those more often. Values without a mark were called inactive. Active and inactive are the calls of the source. No stated cut-off is given here; in the data, active means growth inhibition above about 70%; inactive means the rest.

Turning to `CC(/C=C1\C(=O)N(C)C(CC(C)C(Cl)(Cl)Cl)C(=O)N1C)C(Cl)(Cl)Cl` (configuration not stated), the growth inhibition in assay [1] (setting [7]) was 6%; in assay [1] (setting [8]), 78% (active); in assay [1] (at 50.0 µM), 62.8%; in assay [2] (setting [7]) it was 7%; in assay [2] (setting [8]), 74% (active); in assay [2] (at 50.0 µM), 30.8%. Moreover, the growth inhibition is 4% in assay [3] (setting [7]); 76% (active) in assay [3] (setting [8]); 57.7% in assay [3] (at 50.0 µM); 25% in assay [4] (setting [7]); 74% (active) in assay [4] (setting [8]); 38.5% in assay [4] (at 50.0 µM). The growth inhibition in assay [5] (setting [7]) was 28%; in assay [5] (setting [8]), 79% (active); in assay [5] (at 50.0 µM) it was 36.2%; in assay [6] (setting [7]) it was 13%; in assay [6] (setting [8]), 79% (active); in assay [6] (at 50.0 µM), 70.7% (active).
Regarding `Cc1cc(C(=O)CBr)c(CN2C(=O)c3ccccc3C2=O)c(=O)n1C`, the growth inhibition in assay [1] (setting [7]) is 17%; in assay [1] (setting [8]) it was 98% (active); in assay [1] (at 50.0 µM), 63.3%; in assay [2] (setting [7]), 49%; in assay [2] (setting [8]), 99% (active); in assay [2] (at 50.0 µM), 12.3%. Further, the growth inhibition in assay [3] (setting [7]) was 25%; in assay [3] (setting [8]), 99% (active); in assay [3] (at 50.0 µM), 74.3% (active); in assay [4] (setting [7]), 11%; in assay [4] (setting [8]) it was 98% (active); in assay [4] (at 50.0 µM), 2%. The growth inhibition is 18% in assay [5] (setting [7]); 98% (active) in assay [5] (setting [8]); 31.2% in assay [5] (at 50.0 µM); 64% in assay [6] (setting [7]); 99% (active) in assay [6] (setting [8]); 38% in assay [6] (at 50.0 µM).
With `CN1CC[C@@H](c2ccccc2)[C@@H](O)C1`, the growth inhibition in assay [1] (setting [7]) was 0%; in assay [1] (setting [8]), -11%; in assay [1] (at 50.0 µM), 6.3%; in assay [2] (setting [7]) it was 4%; in assay [2] (setting [8]) it was -4%; in assay [2] (at 50.0 µM) it was 12%. The growth inhibition in assay [3] (setting [7]) was 2%; in assay [3] (setting [8]), -10%; in assay [3] (at 50.0 µM), 49.1%; in assay [4] (setting [7]) it was -3%; in assay [4] (setting [8]) it was -11%; in assay [4] (at 50.0 µM), -1.15%. Further, the growth inhibition was 0% in assay [5] (setting [7]); -3% in assay [5] (setting [8]); 3.5% in assay [5] (at 50.0 µM); -1% in assay [6] (setting [7]); -29% in assay [6] (setting [8]); 9.55% in assay [6] (at 50.0 µM).
With `CCOC(=O)c1c(O)c(C)c(=O)n2c1[nH]c1cc(C)c(C)cc12`, the growth inhibition in assay [1] (setting [7]) was -1%; in assay [1] (setting [8]), 12%; in assay [1] (at 50.0 µM), -6.75%; in assay [2] (setting [7]), 10%; in assay [2] (setting [8]), 33%; in assay [2] (at 50.0 µM), -6.85%. For the same compound, the growth inhibition in assay [3] (setting [7]) was 12%; in assay [3] (setting [8]), 29%; in assay [3] (at 50.0 µM), -6.5%; in assay [4] (setting [7]), -4%; in assay [4] (setting [8]), 2%; in assay [4] (at 50.0 µM), -21.3%. The growth inhibition in assay [5] (setting [7]) was -6%; in assay [5] (setting [8]), 14%; in assay [5] (at 50.0 µM), -43.9%; in assay [6] (setting [7]), -4%; in assay [6] (setting [8]), 38%; in assay [6] (at 50.0 µM) it was -10.6%.
On to `O=C1c2ccccc2C(=O)c2sc(Nc3ccc(Cl)c(Cl)c3)nc21`, for which the growth inhibition in assay [1] (setting [7]) is 89% (active); in assay [1] (setting [8]), 98% (active); in assay [1] (at 50.0 µM), 90% (active); in assay [2] (setting [7]), 86% (active); in assay [2] (setting [8]), 98% (active); in assay [2] (at 50.0 µM) it was 92.8% (active). The growth inhibition was 99% (active) in assay [3] (setting [7]); 98% (active) in assay [3] (setting [8]); 93.2% (active) in assay [3] (at 50.0 µM); 68% in assay [4] (setting [7]); 98% (active) in assay [4] (setting [8]); 88% (active) in assay [4] (at 50.0 µM). The growth inhibition in assay [5] (setting [7]) is 99% (active); in assay [5] (setting [8]), 97% (active); in assay [5] (at 50.0 µM), 91.2% (active); in assay [6] (setting [7]), 91% (active); in assay [6] (setting [8]), 97% (active); in assay [6] (at 50.0 µM), 91.3% (active).
On to `O=C(CC1(O)C(=O)Nc2c(Cl)cccc21)c1ccc(Cl)cc1` (configuration not stated), for which the growth inhibition in assay [1] (setting [7]) was 9%; in assay [1] (setting [8]), 45%; in assay [1] (at 50.0 µM) it was 18.6%; in assay [2] (setting [7]), 8%; in assay [2] (setting [8]), 29%; in assay [2] (at 50.0 µM), 20.8%. For the same compound, the growth inhibition in assay [3] (setting [7]) was -19%; in assay [3] (setting [8]), 36%; in assay [3] (at 50.0 µM), 33.8%; in assay [4] (setting [7]) it was 17%; in assay [4] (setting [8]), 71% (active); in assay [4] (at 50.0 µM), 19.4%. The growth inhibition in assay [5] (setting [7]) is 10%; in assay [5] (setting [8]), 72% (active); in assay [5] (at 50.0 µM), 19.4%; in assay [6] (setting [7]), -7%; in assay [6] (setting [8]), 54%; in assay [6] (at 50.0 µM), 28.3%.
As to `Cc1cc(N(CCCOS(C)(=O)=O)CCCOS(C)(=O)=O)ccc1C=Nc1cc(Br)c(O)c(Br)c1`, the growth inhibition in assay [1] (setting [7]) was -5%; in assay [1] (setting [8]) it was 33%; in assay [1] (at 50.0 µM), 41%; in assay [2] (setting [7]) it was 36%; in assay [2] (setting [8]), 7%; in assay [2] (at 50.0 µM), 21.3%. The growth inhibition is -3% in assay [3] (setting [7]); 27% in assay [3] (setting [8]); 86.1% (active) in assay [3] (at 50.0 µM); -3% in assay [4] (setting [7]); -5% in assay [4] (setting [8]); 4.8% in assay [4] (at 50.0 µM). In addition, the growth inhibition in assay [5] (setting [7]) was 0%; in assay [5] (setting [8]) it was 41%; in assay [5] (at 50.0 µM), 34.8%; in assay [6] (setting [7]), -2%; in assay [6] (setting [8]), 41%; in assay [6] (at 50.0 µM) it was 68.4%.
Consider `[N-]=[N+]=Nc1ccnc2ccc(C3CCCCC3)cc12`, for which the growth inhibition is -8% in assay [1] (setting [7]); 99% (active) in assay [1] (setting [8]); 56.5% in assay [1] (at 50.0 µM); -8% in assay [2] (setting [7]); 100% (active) in assay [2] (setting [8]); 30.9% in assay [2] (at 50.0 µM). The growth inhibition was -8% in assay [3] (setting [7]); 99% (active) in assay [3] (setting [8]); 94.8% (active) in assay [3] (at 50.0 µM); 6% in assay [4] (setting [7]); 99% (active) in assay [4] (setting [8]); 51.1% in assay [4] (at 50.0 µM). In addition, the growth inhibition was -4% in assay [5] (setting [7]); 99% (active) in assay [5] (setting [8]); 67.3% in assay [5] (at 50.0 µM); -2% in assay [6] (setting [7]); 99% (active) in assay [6] (setting [8]); 91.7% (active) in assay [6] (at 50.0 µM).
`c1ccc2c(c1)Cc1cc3ccccc3nc1-2`: the growth inhibition in assay [1] (setting [7]) is 13%; in assay [1] (setting [8]), 97% (active); in assay [1] (at 50.0 µM), 96.5% (active); in assay [2] (setting [7]), 18%; in assay [2] (setting [8]), 97% (active); in assay [2] (at 50.0 µM), 86.5% (active). Also, the growth inhibition in assay [3] (setting [7]) was 13%; in assay [3] (setting [8]), 98% (active); in assay [3] (at 50.0 µM) it was 87.1% (active); in assay [4] (setting [7]) it was -9%; in assay [4] (setting [8]), 90% (active); in assay [4] (at 50.0 µM) it was 92% (active). In addition, the growth inhibition in assay [5] (setting [7]) is 10%; in assay [5] (setting [8]), 94% (active); in assay [5] (at 50.0 µM), 89.7% (active); in assay [6] (setting [7]) it was 28%; in assay [6] (setting [8]), 99% (active); in assay [6] (at 50.0 µM) it was 97.2% (active).
